TIM10 inh: inhibits growth of TIM10 yeast strain. S. cerevisiae TIM10 strain growth, BacTiter-Glo luminescence, 24 h. inhibition, % at 10 µM. 330,000 tested, 1.4% active. AID 463195;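 active = inhibition of 40% or more at the single tested concentration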;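 note: wild-type TIM10 isogenic control strain grown at permissive 25 °C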
PfHsp90 set2: inhibits growth of yeast expressing Plasmodium falciparum Hsp90; inhibition, % at 9.4 µM; AID 504621; S. cerevisiae expressing PfHsp90, BacTiter-Glo ATP, 48 h; yeast lacking PDR1 and PDR3 efflux regulators; 310,000 tested, 0.32% active;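 active = every replicate shows inhibition above about 80%, whatever the replicate mean, limit read from the data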;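 note: 0% = DMSO neutral controls and 100% = 20 µM radicicol positive controls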
tim10-1 inh: inhibits growth of tim10-1 mutant yeast; S. cerevisiae tim10-1 ts strain growth, BacTiter-Glo, 24 h; inhibition, % at 20 µM; 330,000 tested, 2.2% active;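 active = inhibition of at least 40%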;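 note: mutant grown at 25 °C; 0% = DMSO wells with yeast and 100% = wells holding no yeast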
NALP3 yeast inh: blocks the NALP3 inflammasome reconstituted in yeast; Yeast reconstituted NLRP3/ASC/caspase-1, beta-gal luminescence, 24 h; inhibition, % at 10 µM; 330,000 tested, 0.39% active; AID 2825;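 active = inhibition of 50% or more; inactive = inhibition below 50%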;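 note: plate controls were induced DMSO wells for no effect and uninduced yeast grown without galactose for full effect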
tim23-1 inh: growth inhibitors of tim23-1 mutant yeast | inhibition, % at 20 µM | S. cerevisiae tim23-1 growth, BacTiter-Glo luminescence, 24 h | 330,000 tested, 1.3% active;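 active = growth inhibition of the mutant yeast at or above 50%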;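 note: temperature-sensitive mutant grown at 25 °C; plate controls were DMSO-treated mutant yeast for no effect and medium wells lacking yeast for full effect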
SKKanGAS inh: inhibitors of SKKanGAS S. pyogenes growth in kanamycin (SK-promoter or general growth effect); BacTiter-Glo, 6 h; 300,000 tested, 1.3% active; AID 1662; inhibition, % at 7.5 µM;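 active = mean replicate score, as percent of positive control median, at least 50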;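 note: strain carries kanamycin resistance gene driven by streptokinase promoter and grows in 40 µg/ml kanamycin; loss of luminescence reflects streptokinase promoter inhibition or plain growth inhibition; 0% = median of DMSO wells and 100% = positive control at its reference dose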
tim10-1 confirm: tim10-1 yeast growth inhibition, confirmed. shares compounds with tim10-1 inh. S. cerevisiae tim10-1 ts strain growth, BacTiter-Glo, 24 h. inhibition, % at 20 µM. 7,400 tested, 56% active;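 active = inhibition of yeast growth at or above a set limit in either of two repeat tests at 20 µM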;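 note: tim10-1 mutant grown at permissive 25 °C to find synthetic lethal compounds; 0% = DMSO yeast wells and 100% = medium wells without yeast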
The depositor's hits bear a star. This is a sample that favours compounds with a hit; in the whole collection about 4.5% have one here.

How did Oc1c(N=NC(=S)Nc2ccccc2F)c2ccccc2n1Cc1ccccc1 do in these assays?
TIM10 inh: 17; PfHsp90 set2: -41; tim10-1 inh: 24; NALP3 yeast inh: 14; tim23-1 inh: 17; SKKanGAS inh: inconclusive

How did CCOc1ccccc1NC(=O)c1ccccc1NC(=O)c1ccco1 do in these assays?
TIM10 inh: 10; PfHsp90 set2: -30; tim10-1 inh: 19; NALP3 yeast inh: 6; tim23-1 inh: 12; SKKanGAS inh: 0

How did COc1ccc(Nc2nc(N)c([N+](=O)[O-])c(NCCO)n2)cc1 do in these assays?
TIM10 inh: 16; tim10-1 inh: 9; NALP3 yeast inh: 10; tim23-1 inh: 18; SKKanGAS inh: 1

What do the screens show for `CC1CCN(C(=S)c2cn(Cc3cccc(F)c3)c3ccccc23)CC1`?
TIM10 inh: 34; PfHsp90 set2: -18; tim10-1 inh: 41*; NALP3 yeast inh: 5; tim23-1 inh: 11; SKKanGAS inh: 1; tim10-1 confirm: 20

What do the screens show for `CCCNC(=S)Nc1cccc(C(F)(F)F)c1`?
TIM10 inh: 21; PfHsp90 set2: 7; tim10-1 inh: 7; NALP3 yeast inh: 4; tim23-1 inh: 31; SKKanGAS inh: 1

Results for COc1ccc(NC2CCN(C3CC(=O)N(c4ccc(F)c(Cl)c4)C3=O)CC2)cc1 (centres undefined) ?
TIM10 inh: 37; PfHsp90 set2: 102*; tim10-1 inh: 54*; NALP3 yeast inh: 28; tim23-1 inh: 33; SKKanGAS inh: 0; tim10-1 confirm: 42*

What do the screens show for `COc1ccc(-c2nc(NC(C)=O)sc2-c2ccccc2)cc1`?
TIM10 inh: 26; PfHsp90 set2: -16; tim10-1 inh: 42*; NALP3 yeast inh: 2; tim23-1 inh: 42; SKKanGAS inh: 36; tim10-1 confirm: 20

How did O=C(NC(=S)Nc1ccccc1N1CCCC1)c1ccc([N+](=O)[O-])cc1 do in these assays?
TIM10 inh: 34; PfHsp90 set2: 20; tim10-1 inh: 57*; NALP3 yeast inh: 21; tim23-1 inh: 49; SKKanGAS inh: 6; tim10-1 confirm: 42*

What do the screens show for `Fc1ccc(NC(=S)N2CCCC2)cc1Cl`?
TIM10 inh: -3; PfHsp90 set2: -24; tim10-1 inh: 10; NALP3 yeast inh: -3; tim23-1 inh: 9; SKKanGAS inh: -5

How did COc1ccc(/C=C(\C#N)C(=O)N2COCC2(C)C)cc1 do in these assays?
TIM10 inh: 21; PfHsp90 set2: -10; tim10-1 inh: 47*; NALP3 yeast inh: 19; tim23-1 inh: 47; SKKanGAS inh: -4; tim10-1 confirm: 31*

How did COc1ccc(N2CCN(C(=O)CSc3nnc(-c4cc5ccccc5cc4O)n3C)CC2)cc1 do in these assays?
TIM10 inh: 22; PfHsp90 set2: 0; tim10-1 inh: 45*; NALP3 yeast inh: 5; tim23-1 inh: 33; SKKanGAS inh: -3; tim10-1 confirm: 19

How did Cc1ccc(C(=O)NCC(=O)OCC(=O)N2CC(C)OC(C)C2)cc1 (centres undefined) do in these assays?
TIM10 inh: 13; PfHsp90 set2: -9; tim10-1 inh: 6; NALP3 yeast inh: 8; tim23-1 inh: 8; SKKanGAS inh: -8

Results for O=C(CN1C(=O)NC2(CCCC2)C1=O)NCc1cccc(Cl)c1 ?
TIM10 inh: -14; tim10-1 inh: -6; NALP3 yeast inh: 9; tim23-1 inh: -6

How did Cc1cccc2c1nc(-c1ccccc1)n1cnnc21 do in these assays?
TIM10 inh: 0; tim10-1 inh: 40*; NALP3 yeast inh: -12; tim23-1 inh: 26; SKKanGAS inh: 10; tim10-1 confirm: 24

Results for COc1ccccc1N1CCN(C(=O)c2ccc(C(C)(C)C)cc2)CC1 ?
TIM10 inh: 34; PfHsp90 set2: -19; tim10-1 inh: 50*; NALP3 yeast inh: 8; tim23-1 inh: 43; SKKanGAS inh: 3; tim10-1 confirm: 26

Results for COc1cccc(C(=O)NCCNC(=O)c2cnccn2)c1 ?
TIM10 inh: 12; PfHsp90 set2: -56; tim10-1 inh: -8; NALP3 yeast inh: -9; tim23-1 inh: 3; SKKanGAS inh: -3

What do the screens show for `Cc1cc2nc(Sc3c([N+](=O)[O-])nc(C)n3Cc3ccccc3)[nH]c2cc1C`?
TIM10 inh: 25; PfHsp90 set2: 0; tim10-1 inh: 43*; NALP3 yeast inh: 19; tim23-1 inh: 37; SKKanGAS inh: 0; tim10-1 confirm: 39*

How did C=C(C)C1CC=C(C)/C(=N/NC(=O)CNc2ccc(OCC)cc2)C1 (centres undefined) do in these assays?
TIM10 inh: 4; PfHsp90 set2: -1; tim10-1 inh: 42*; NALP3 yeast inh: 20; tim23-1 inh: 28; SKKanGAS inh: 7; tim10-1 confirm: 30

What do the screens show for `CC(=C\c1ccco1)/C=C(\C#N)C(=O)NCCc1c[nH]c2ccccc12`?
TIM10 inh: 38; PfHsp90 set2: 19; tim10-1 inh: 43*; NALP3 yeast inh: 12; tim23-1 inh: 31; SKKanGAS inh: 6; tim10-1 confirm: 42*

How did Cc1ccccc1NC(=S)N=Nc1c(O)n(C)c2ccc(S(=O)(=O)N3CCOCC3)cc12 do in these assays?
TIM10 inh: 17; PfHsp90 set2: -16; tim10-1 inh: 10; NALP3 yeast inh: 6; tim23-1 inh: 12; SKKanGAS inh: 46

What do the screens show for `COc1ccc(/C=C(\C#N)C(=O)OCC(=O)NCc2ccccc2OC)cc1`?
TIM10 inh: -9; PfHsp90 set2: -14; tim10-1 inh: 2; NALP3 yeast inh: 18; tim23-1 inh: 1; SKKanGAS inh: 18

How did CC1=NN(C(N)=S)C(=O)C1N=Nc1c(C)cc(C)cc1C (centres undefined) do in these assays?
TIM10 inh: 37; PfHsp90 set2: -32; tim10-1 inh: 45*; NALP3 yeast inh: 33; tim23-1 inh: 7; SKKanGAS inh: 51*; tim10-1 confirm: 26

What do the screens show for `CCCOc1ccc(C(=O)CCC(=O)Nc2ccc(N3CCN(C)CC3)cc2)cc1`?
TIM10 inh: -254; PfHsp90 set2: -1; tim10-1 inh: -48; NALP3 yeast inh: 26; tim23-1 inh: -17

How did COc1ccc(-c2[nH]ncc2N=Nc2ccccc2)cc1 do in these assays?
TIM10 inh: -10; PfHsp90 set2: -64; tim10-1 inh: 58*; NALP3 yeast inh: 28; tim23-1 inh: 42; SKKanGAS inh: 29; tim10-1 confirm: 37*

Results for COc1ccc(NC(=O)c2ccccc2OCc2c(C)noc2C)cc1OC ?
TIM10 inh: 13; PfHsp90 set2: -3; tim10-1 inh: 16; NALP3 yeast inh: 11; tim23-1 inh: 15; SKKanGAS inh: 25
